The structures appear in SMILES notation. Active and inactive are the calls of the source. Unless noted, no rule for the calls is given here. Where a SMILES comes first, the peptide text is derived from it. The star is where a group is joined. Boc = CC(C)(C)OC(=O)*

Assay [1] has as its system Botulinum neurotoxin type F light chain protease (Clostridium botulinum). Kind of assay: Botulinum neurotoxin type F light chain protease inhibition, multiplex microsphere flow cytometry, validation set (AID 588459). Conditions: multiplex microsphere protease substrate cleavage assay, at 10 µM, stronger effect = higher value.
Assay [2] concerns the target Botulinum neurotoxin type A (Clostridium botulinum) (UniProt P0DPI0). The assay is described as follows: BoNT/A light chain protease inhibitors, biochemical, multiplex microsphere flow cytometry, validation set (AID 588460). Conditions: at 10 µM, stronger effect = higher value.
Assay [3] can be described thus: inhibitors of CD8+ T cell-vesicle binding, pilot screen, LFA-1/ICAM-1 modulator project, MLPCN validation set, flow cytometry (AID 2523;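 active = response below a set limit, under 55% cells CD8-positive and vesicle-bound, and CD8 cells' 90th-percentile brightness under 279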;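 as to vesicle binding response: mean PE anti-B7-1 fluorescence of CD8+ cells relative to row control; 100% = QL9-loaded vesicles with DMSO vehicle in the same plate row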). To be noted: 2C mouse CD8+ T cells, at 7 µM, stronger effect = lower value; double positive events: measured here: CD8+/vesicle+ event percentage.
Assay [4] addresses Integrin beta-1 (Homo sapiens) + Integrin alpha-4 (Homo sapiens) (UniProt P13612+P05556). Kind of assay: inhibition of HUTS-21 binding to VLA-4, pilot screen, VLA-4 allosteric modulator project, U937 cells, HUTS-21 mAb, flow cytometry, validation set (AID 2674;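 active = inhibition above 50%, about 3 SD of the validation set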;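 also: antibody binding induced by the VLA-4 ligand LDV present at three times its Kd; 0% = LDV ligand with antibody and no compound and 100% = antibody without LDV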). Conditions: HUTS-21 LIBS mAb binding, at 6.7 µM, stronger effect = higher value.
Assay [5] is described as follows: superoxide lowering in aged yeast cells, pilot screen, validation compound set (AID 2706;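 active = superoxide response below 65% of plate, a cut near 3 SD across the whole screen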;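 also: yeast exposed to compound for one week at 30 degrees C before staining; 100% = mean of all compound wells on the same plate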). Conditions: S. cerevisiae aging, superoxide DHE fluorescence; at 10 µM; stronger effect = lower value.
Assay [6] concerns the target Beta-adrenergic receptor kinase 1 (Homo sapiens) (UniProt P25098). Kind of assay: GRK2 binders displacing RNA aptamer, biochemical, validation, human GRK2, bead flow cytometry (AID 488806;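 active = aptamer binding inhibition above 30%, about 3 SD of noise from non-fluorescent compounds; inactive = inhibition at or below 30%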). To be noted: bead-bound GRK2, FAM-aptamer displacement, at 10 µM, stronger effect = higher value.
The target of assay [7] is Beta-2 adrenergic receptor (Homo sapiens) (UniProt P07550). Kind of assay: beta2AR agonists driving receptor internalization, pilot screen, cell-based, FAP fluorogen, flow cytometry, validation set (AID 504459;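 active = percent response above 42, roughly 3 SD of non-fluorescent test compounds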;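 also: agonist-driven loss of surface beta2AR via internalization measured by FAP dye flow cytometry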). To be noted: Am2.2-beta2AR cells, FAP surface receptor flow cytometry; at 10 µM; stronger effect = higher value.
Assay [8] concerns the target AP-2 complex subunit beta (Homo sapiens) (UniProt P63010). Kind of assay: inhibitors of arrestin peptide binding to AP2, pilot screen, biochemical, validation set, GST-AP2 beads, flow cytometry (AID 504541;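 active = inhibition above 54%, about 3 SD of non-fluorescent compounds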;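 also: AP2 carries R879A mutation and is captured from E. coli lysate; bead-bound FITC arrestin peptide fluorescence measuring arrestin peptide binding to AP2; 0% = DMSO wells and 100% = excess unlabeled arrestin peptide control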). Conditions: FITC arrestin peptide, at 10 µM, stronger effect = higher value.
A short description of assay [9]: yeast V-ATPase proton transport modulators, S. cerevisiae, pHLuorin, HTS validation (AID 504600; in the data active = response above about 15%;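 also: plate controls were DMSO for no effect and reference compound for full effect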). Conditions: S. cerevisiae pHLuorin cytosolic pH, at 10 µM, stronger effect = higher value.
The test system of assay [10] is anti-desmoglein-3 scFv antibody binding to human DSG3. Kind of assay: inhibitors of anti-DSG3 scFv binding to DSG3, pilot screen, biochemical, validation compound set, bead-based, flow cytometry (AID 588368;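 active = binding below the plate cutoff, the plate median minus 3 SD, with a reading above zero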;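 also: signal is the median channel fluorescence of bead-bound GFP antibody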). To be noted: Protein G beads, DSG3-Fc, scFv-GFP binding, at 10 µM, stronger effect = lower value.
For assay [11], the target named is Lethal factor (Bacillus anthracis) (UniProt P15917). Kind of assay: Lethal factor protease inhibitors, Bacillus anthracis, multiplex microsphere cleavage assay, validation set (AID 588461). To be noted: flow cytometry, at 10 µM, stronger effect = higher value.
Assay [12] can be described thus: inhibitors of fungal efflux pumps CDR1, CDR2, MDR1, pilot screen, validation compound set, multiplex, phenotypic (AID 588506;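 active = efflux inhibition above 0.42, the validation set average plus 4 SD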;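 also: Nile Red retained in cells so higher fluorescence means more efflux inhibition; 0 = negative control wells and 1 = enniatin B 25 µM full block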). Conditions: S. cerevisiae pump-expressing triplex, Nile Red efflux flow cytometry; at 10 µM; stronger effect = higher value.
Assay [13] deals with ATP-binding cassette sub-family B member 6 (Homo sapiens) (UniProt Q9NP58). Kind of assay: ABCB6 transporter inhibitors, pilot screen, K562-ABCB6 cells, flow cytometry, validation set (AID 588550;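 active = inhibition above the screen-wide mean plus 3 SD, about 51%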;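 also: 0% = DMSO wells and 100% = benzethonium chloride 70 µM positive control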). To be noted: K562-ABCB6 porphyrin accumulation, 1 h, at 10 µM, stronger effect = higher value.
Assay [14] is described as follows: promoters of myeloid differentiation in arrested cells, primary screen, cell-based, GFP/MAC1 double positive, flow cytometry, validation set (AID 588685;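 active = differentiation response of at least 50%, scaled between solvent and reference control, from cells with both markers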;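 also: compound exposure lasts four days before antibody staining and flow analysis; 0% = DMSO wells and 100% = 5 µM fulvestrant positive control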). To be noted: ER-HoxA9 marrow cells, stronger effect = higher value.

Sequence of Lethal factor (Bacillus anthracis) (P15917 whole entry, looked up): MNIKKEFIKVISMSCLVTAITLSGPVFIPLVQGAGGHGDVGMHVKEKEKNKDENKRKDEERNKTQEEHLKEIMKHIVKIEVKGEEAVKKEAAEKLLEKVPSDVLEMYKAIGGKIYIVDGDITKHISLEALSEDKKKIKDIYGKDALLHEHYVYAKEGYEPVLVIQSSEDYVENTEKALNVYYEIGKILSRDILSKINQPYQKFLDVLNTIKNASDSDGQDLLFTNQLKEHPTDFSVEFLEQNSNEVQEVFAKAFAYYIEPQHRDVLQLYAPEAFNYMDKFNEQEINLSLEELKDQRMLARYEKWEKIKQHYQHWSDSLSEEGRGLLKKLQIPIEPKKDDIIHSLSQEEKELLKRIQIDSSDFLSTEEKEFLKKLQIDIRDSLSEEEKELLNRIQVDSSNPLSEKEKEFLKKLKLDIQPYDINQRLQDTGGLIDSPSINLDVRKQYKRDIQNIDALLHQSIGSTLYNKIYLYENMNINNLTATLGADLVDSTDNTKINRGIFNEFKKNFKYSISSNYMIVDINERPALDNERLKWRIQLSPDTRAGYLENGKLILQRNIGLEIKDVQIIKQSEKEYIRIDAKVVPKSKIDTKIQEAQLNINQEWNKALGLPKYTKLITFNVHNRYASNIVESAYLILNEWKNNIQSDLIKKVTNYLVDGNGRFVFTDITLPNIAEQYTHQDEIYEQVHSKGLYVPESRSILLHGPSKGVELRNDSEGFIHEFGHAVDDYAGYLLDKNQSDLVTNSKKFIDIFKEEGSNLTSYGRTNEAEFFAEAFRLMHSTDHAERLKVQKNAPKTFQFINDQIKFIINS
Sequence of Beta-adrenergic receptor kinase 1 (Homo sapiens) (P25098 whole entry, looked up): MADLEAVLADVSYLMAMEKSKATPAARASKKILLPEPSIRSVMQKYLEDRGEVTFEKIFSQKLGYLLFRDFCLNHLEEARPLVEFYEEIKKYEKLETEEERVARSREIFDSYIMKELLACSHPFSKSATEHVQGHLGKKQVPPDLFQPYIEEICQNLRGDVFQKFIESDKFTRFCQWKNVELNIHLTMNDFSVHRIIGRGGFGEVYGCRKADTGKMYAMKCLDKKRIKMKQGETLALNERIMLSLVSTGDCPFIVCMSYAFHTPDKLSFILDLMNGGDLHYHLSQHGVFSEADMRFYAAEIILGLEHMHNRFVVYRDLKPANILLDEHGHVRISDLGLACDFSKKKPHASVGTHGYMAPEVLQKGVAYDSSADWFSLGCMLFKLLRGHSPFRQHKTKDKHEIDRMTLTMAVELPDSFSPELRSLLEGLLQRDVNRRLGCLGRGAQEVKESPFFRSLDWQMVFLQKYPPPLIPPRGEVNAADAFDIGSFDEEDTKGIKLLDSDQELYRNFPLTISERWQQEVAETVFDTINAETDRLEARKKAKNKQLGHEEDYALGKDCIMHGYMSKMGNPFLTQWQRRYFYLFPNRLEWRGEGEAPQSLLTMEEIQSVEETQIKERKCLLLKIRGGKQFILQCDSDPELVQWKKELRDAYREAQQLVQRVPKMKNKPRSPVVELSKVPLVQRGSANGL
Sequence of ATP-binding cassette sub-family B member 6 (Homo sapiens) (Q9NP58 whole entry, looked up): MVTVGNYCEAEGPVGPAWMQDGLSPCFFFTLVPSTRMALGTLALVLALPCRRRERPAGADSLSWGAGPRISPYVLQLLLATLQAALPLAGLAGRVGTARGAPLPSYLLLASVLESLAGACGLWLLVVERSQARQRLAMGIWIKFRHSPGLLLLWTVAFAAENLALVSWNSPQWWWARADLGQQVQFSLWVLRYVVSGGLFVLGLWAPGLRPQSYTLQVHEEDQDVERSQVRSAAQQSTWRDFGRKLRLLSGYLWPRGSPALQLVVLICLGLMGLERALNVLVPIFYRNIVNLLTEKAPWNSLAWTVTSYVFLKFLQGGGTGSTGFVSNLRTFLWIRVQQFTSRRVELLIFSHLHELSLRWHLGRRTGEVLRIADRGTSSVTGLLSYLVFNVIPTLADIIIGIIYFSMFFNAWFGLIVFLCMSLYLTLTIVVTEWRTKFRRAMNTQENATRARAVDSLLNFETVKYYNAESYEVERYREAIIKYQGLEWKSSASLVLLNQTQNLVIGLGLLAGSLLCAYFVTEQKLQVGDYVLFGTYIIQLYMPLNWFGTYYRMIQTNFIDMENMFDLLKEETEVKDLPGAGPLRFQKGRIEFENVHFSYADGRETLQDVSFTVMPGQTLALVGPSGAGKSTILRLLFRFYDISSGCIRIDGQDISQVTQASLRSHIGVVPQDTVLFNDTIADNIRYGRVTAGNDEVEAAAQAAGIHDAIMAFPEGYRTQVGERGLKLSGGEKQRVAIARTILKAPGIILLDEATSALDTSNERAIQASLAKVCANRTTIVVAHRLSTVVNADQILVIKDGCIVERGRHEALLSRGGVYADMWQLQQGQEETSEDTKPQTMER
Sequence of Botulinum neurotoxin type A (Clostridium botulinum) (P0DPI0 whole entry, looked up): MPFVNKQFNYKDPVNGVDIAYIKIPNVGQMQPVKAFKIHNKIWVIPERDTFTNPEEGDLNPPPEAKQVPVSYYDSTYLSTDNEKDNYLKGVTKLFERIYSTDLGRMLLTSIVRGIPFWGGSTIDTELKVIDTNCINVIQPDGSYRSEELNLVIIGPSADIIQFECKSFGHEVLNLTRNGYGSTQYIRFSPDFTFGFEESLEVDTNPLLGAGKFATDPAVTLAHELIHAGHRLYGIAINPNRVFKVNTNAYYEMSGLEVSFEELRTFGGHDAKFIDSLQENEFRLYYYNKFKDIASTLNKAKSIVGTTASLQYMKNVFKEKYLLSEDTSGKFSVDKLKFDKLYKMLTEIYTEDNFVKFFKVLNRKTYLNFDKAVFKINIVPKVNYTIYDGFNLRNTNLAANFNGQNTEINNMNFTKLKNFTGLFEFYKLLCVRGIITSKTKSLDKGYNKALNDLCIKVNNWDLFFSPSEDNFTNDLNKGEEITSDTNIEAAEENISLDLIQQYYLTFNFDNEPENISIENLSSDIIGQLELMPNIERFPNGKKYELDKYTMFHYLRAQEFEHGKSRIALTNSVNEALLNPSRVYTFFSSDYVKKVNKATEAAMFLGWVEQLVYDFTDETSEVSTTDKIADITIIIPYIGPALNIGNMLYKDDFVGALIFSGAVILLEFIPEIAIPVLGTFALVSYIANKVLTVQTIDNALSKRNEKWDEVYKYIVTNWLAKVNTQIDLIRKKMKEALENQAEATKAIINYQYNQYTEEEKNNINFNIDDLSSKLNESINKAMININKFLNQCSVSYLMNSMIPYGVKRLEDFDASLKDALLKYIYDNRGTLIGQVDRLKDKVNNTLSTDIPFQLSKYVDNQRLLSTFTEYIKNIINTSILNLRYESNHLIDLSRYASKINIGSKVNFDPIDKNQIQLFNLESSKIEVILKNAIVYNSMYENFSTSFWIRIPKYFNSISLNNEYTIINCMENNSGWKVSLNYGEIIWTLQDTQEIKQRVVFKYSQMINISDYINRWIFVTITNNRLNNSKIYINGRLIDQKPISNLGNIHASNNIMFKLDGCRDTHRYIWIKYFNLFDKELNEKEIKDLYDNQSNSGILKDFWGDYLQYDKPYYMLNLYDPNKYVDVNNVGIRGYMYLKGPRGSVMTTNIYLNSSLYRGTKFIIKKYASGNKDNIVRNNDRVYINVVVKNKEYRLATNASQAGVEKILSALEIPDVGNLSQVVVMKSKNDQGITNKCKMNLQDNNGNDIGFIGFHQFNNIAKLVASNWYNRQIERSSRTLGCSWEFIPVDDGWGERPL
Sequence of Beta-2 adrenergic receptor (Homo sapiens) (P07550 whole entry, looked up): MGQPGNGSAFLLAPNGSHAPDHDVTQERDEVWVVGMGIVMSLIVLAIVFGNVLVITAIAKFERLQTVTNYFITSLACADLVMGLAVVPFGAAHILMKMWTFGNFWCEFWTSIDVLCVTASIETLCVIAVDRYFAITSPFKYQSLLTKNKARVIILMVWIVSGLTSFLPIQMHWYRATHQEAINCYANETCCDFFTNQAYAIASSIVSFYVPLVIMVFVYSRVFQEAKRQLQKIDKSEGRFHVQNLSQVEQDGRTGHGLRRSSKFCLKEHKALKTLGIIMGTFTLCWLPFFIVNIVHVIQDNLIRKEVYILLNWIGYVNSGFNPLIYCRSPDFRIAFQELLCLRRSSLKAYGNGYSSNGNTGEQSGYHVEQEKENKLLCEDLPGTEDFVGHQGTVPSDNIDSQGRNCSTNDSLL
Sequence of AP-2 complex subunit beta (Homo sapiens) (P63010 whole entry, looked up, one chain of several): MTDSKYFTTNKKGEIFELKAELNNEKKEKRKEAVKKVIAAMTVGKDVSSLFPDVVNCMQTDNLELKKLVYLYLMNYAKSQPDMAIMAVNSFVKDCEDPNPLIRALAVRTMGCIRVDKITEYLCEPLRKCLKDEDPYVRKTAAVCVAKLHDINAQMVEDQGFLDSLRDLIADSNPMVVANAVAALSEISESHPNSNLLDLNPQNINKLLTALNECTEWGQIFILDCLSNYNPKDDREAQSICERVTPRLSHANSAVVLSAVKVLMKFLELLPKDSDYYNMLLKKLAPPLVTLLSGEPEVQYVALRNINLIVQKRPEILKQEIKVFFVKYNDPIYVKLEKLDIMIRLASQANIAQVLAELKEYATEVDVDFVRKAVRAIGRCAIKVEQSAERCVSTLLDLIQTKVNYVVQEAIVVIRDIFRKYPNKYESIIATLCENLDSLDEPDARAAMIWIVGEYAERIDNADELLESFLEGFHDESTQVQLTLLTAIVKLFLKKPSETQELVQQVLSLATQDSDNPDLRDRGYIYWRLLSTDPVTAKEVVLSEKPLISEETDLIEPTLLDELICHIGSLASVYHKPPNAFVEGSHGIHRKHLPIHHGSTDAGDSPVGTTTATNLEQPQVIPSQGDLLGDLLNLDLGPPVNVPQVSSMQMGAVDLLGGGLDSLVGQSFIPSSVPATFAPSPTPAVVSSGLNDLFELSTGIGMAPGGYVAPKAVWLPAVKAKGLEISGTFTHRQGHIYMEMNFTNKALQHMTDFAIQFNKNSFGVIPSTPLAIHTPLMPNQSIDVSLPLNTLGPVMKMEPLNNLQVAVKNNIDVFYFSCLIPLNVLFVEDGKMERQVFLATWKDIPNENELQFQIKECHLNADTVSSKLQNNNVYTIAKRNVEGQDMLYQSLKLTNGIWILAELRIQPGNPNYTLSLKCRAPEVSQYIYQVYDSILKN

Take `Cc1cc(NS(=O)(=O)c2ccc(N)cc2)no1`: the figures for the inhibition in assay [1] and in assay [2] were 0% (inactive) and 0.1% (inactive), respectively.
Consider `C[C@]12CCC(=O)C=C1CC[C@@H]1[C@@H]2C(=O)C[C@]2(C)C(=O)CC[C@@H]12`, for which the double positive events in assay [3] is 61%. In assay [3], the vesicle binding response was 259% (inactive). Moreover, the inhibition in assay [4] is 6.55% (inactive); in assay [8], 0.49% (inactive); in [1] it was -1.7% (inactive); in assay [2], 1% (inactive); in assay [11], -4.7% (inactive); in assay [13], -30% (inactive). Also, the superoxide response (% of plate) in assay [5] is 76.3% (inactive). Also, in assay [6], the aptamer binding inhibition is 3% (inactive). Also, the response in assay [7] is -22.9% (inactive); in assay [9], -0.42% (inactive). In addition, the binding (% of control) in assay [10] is 99.9% (inactive). Besides, in [12], the efflux inhibition (fraction of control) is 0.12 (inactive). The differentiation response in [14] is 5.85% (inactive).
For `NCC(O)c1ccc(O)cc1` (configuration not stated), the double positive events in assay [3] was determined as 66.5%. Also, in [3], the vesicle binding response is 150% (inactive). In addition, the inhibition in [4] is -2.27% (inactive); in assay [8], -8.51% (inactive); in [1] it was 1.9% (inactive); in assay [2] it was 1% (inactive); in [11], 6% (inactive); in assay [13], 8% (inactive). Further, the superoxide response (% of plate) in [5] was 94.8% (inactive). In assay [6], the aptamer binding inhibition is 2% (inactive). Moreover, the response in [7] is 8.68% (inactive); in assay [9], 2.02% (inactive). Further, the binding (% of control) in assay [10] was 103% (inactive). Further, the efflux inhibition (fraction of control) in assay [12] was -0.35 (inactive). Further, the differentiation response in [14] was 2.46% (inactive).
In the case of `C[C@]12CC[C@@H]3c4ccc(O)c(O)c4CC[C@H]3[C@@H]1CC[C@@H]2O`, the double positive events in [3] was 51%. The vesicle binding response in assay [3] was 107% (inactive). In addition, the inhibition in [4] was 27.7% (inactive); in assay [8], 1.47% (inactive); in assay [1], 0.2% (inactive); in assay [2], -0.1% (inactive); in [11], 2% (inactive); in [13], 7% (inactive). For the same compound, the superoxide response (% of plate) in assay [5] is 101% (inactive). Moreover, in assay [6], the aptamer binding inhibition is -1% (inactive). In [9], the response is -0.32% (inactive). In addition, in assay [10], the binding (% of control) is 108% (inactive). Besides, the efflux inhibition (fraction of control) in assay [12] is -0.28 (inactive). The differentiation response in assay [14] was 3.03% (inactive).
In [3], `Cc1nc2ccccc2c(=O)n1-c1ccc(C(=O)O)cc1` returned a double positive events of 63.4%. In assay [3], the vesicle binding response was 165% (inactive). For the same compound, the inhibition in assay [4] was 2.93% (inactive); in assay [8], 34.5% (inactive); in [1], 0.9% (inactive); in [2], -0.2% (inactive); in assay [11], -5.6% (inactive); in assay [13], -3% (inactive). Also, in [5], the superoxide response (% of plate) was 96.8% (inactive). The aptamer binding inhibition in assay [6] was 3% (inactive). For the same compound, the response in assay [7] is 0.79% (inactive); in [9], -10.1% (inactive). Also, the binding (% of control) in assay [10] was 101% (inactive). Moreover, the efflux inhibition (fraction of control) in assay [12] is -0.43 (inactive). The differentiation response in [14] is -8.96% (inactive).
For the compound `COCCOC(=O)C1=C(C)NC(C)=C(C(=O)OC(C)C)C1c1cccc([N+](=O)[O-])c1` (configuration not stated), the inhibition in assay [1] was -2.2% (inactive); in [2], -0.7% (inactive); in assay [11], -4.8% (inactive).
Taken in the same sequence, the figures for `CC(C)CC(NC(=O)C1CCCN1C(=O)OC(C)(C)C)C(=O)NCC(N)=O` (stereo not drawn) (Boc-Pro-Leu-Gly-NH2; configuration not given here) were 3.5% (inactive), 0.3% (inactive) and 4.3% (inactive).

(Values after PubChem BioAssay.)
